# The list is not random: actives were taken first. Their share in the collection is about 19%.
# Pf growth 48h: Primary qHTS for delayed death inhibitors of the malarial parasite plastid, 48 hour incubation. P. falciparum luciferase growth in erythrocytes, 48 h. Potency, µM (titrated, usually from 28.7 µM), without a hit: top-dose activity change, negative = inhibition, actives largely listed as inhibitors. actives 5.9% (n = 310,000); further: potency means the concentration at half of the fitted maximal effect; on the % scale 0 is the no-effect control and ±100 the full control effect
#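 Luciferase-expressing parasites in RBCs, 2% Hct / 0.1% parasitemia final; RPMI 1640 + 0.5% Albumax; 37 C, 5% CO2, one generation; luminescence read-out, lower signal = inhibition.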
# Shiga inhibitor: A qHTS for Small Molecule Inhibitors of Shiga Toxin; Vero cells, Shiga toxin protein synthesis inhibition reporter; inhibition, % at 38.7 µM; actives 9.2% (n = 290,000); AID 2315, 2010; in the data active means inhibition mostly above about 28%, no sharp cut-off; inactive means mostly below about 43%; further: 0% is about no effect
# AMA1-RON2 inh: qHTS for Inhibitors of AMA1-RON; Towards Development of Antimalarial Drug Lead: Primary Screen; AlphaScreen AMA1-biotinylated RON2 peptide binding; Plasmodium falciparum AMA1 (3D7) - RON2 peptide interaction; Potency, µM (doses to about 58.2 µM), without a hit: top-dose activity change, negative = inhibition, actives largely listed as inhibitors; actives 0.2% (n = 360,000); AID 720542, 2013;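 further: potency means the concentration at half of the fitted maximal effect; 0% = vehicle wells and -100% = peptide control; nearly all actives have a fitted effect of over 45% in size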
#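 AMA1 (3D7) with his tag at 25 nM final met compounds first, then biotinylated RON2 peptide at 25 nM; detection used donor plus acceptor beads, 10 µg/mL apiece, read by AlphaScreen after 30 min at room temperature.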
# SARS PLpro yeast: qHTS of Yeast-based Assay for SARS-CoV PLP. S. cerevisiae expressing SARS-CoV PLpro, growth rescue. Potency, µM (highest dose often 32.9 µM), without a hit: at the top dose activity, positive = growth rescue, actives largely listed as activators. actives 0.19% (n = 330,000); calls by dose curve; further: potency means the concentration at half of the fitted maximal effect; 0% is about no effect; nearly all actives have a fitted effect of over 55% in size
# Pf growth 96h: Primary qHTS for delayed death inhibitors of the malarial parasite plastid, 96 hour incubation; P. falciparum luciferase reporter growth, 96 h; Potency, µM (highest dose often 28.7 µM), for the others: at the top dose activity change, negative = inhibition, actives largely listed as inhibitors; actives 6.9% (n = 320,000); AID 504834, 2011; further: potency means the concentration at half of the fitted maximal effect; on the % scale 0 is the no-effect control and ±100 the full control effect
#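 P. falciparum expressing integrated firefly luciferase, in erythrocytes at 2% hematocrit, 0.05% parasitemia, incubated with compounds 96 h at 37 C, 5% CO2. Growth inhibition read as loss of luminescence; two-generation exposure targets delayed-death apicoplast inhibitors.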
# Cycloheximide cs: Cycloheximide Counterscreen for Small Molecule Inhibitors of Shiga Toxin. cell reporter, cycloheximide protein synthesis inhibition counterscreen. max response, %. actives 12% (n = 300,000). AID 2314, 2010; in the data active means max response mostly above about 13%, no sharp cut-off; inactive means mostly below about 14%; further: read at 38.3 µM for the half of the compounds with a filed dose; 0% is about no effect
# Starred values were filed as active, the others as inactive; u = inconclusive; x = no result given; [ ] = another dose, or the depositor's remark. Unless noted, the call rests on the fitted dose curve; in most records, active means well fitted curve in the direction sought with a large enough effect; inconclusive means small, poorly fitted or top-dose-only effect, or another doubt; inactive means no such curve, though single readings can be large; an effect the other way counts as inactive or inconclusive.
SMILES,Pf growth 48h,Shiga inhibitor,AMA1-RON2 inh,SARS PLpro yeast,Pf growth 96h,Cycloheximide cs
COC(=O)c1ccc(-c2sc3nc(N4CCOCC4)c4c(c3c2N)CCCC4)o1,9%,-15,12%,-5%,9.3µM*,2
O=C(CCc1nnc(CCCc2ccccc2)o1)NCC(F)(F)F,15%,39*,-3%,0%,0%,36*
Cc1ccc(C(=O)NC(=S)N(C)C2CCCCC2)cc1,-24%,126*,92%,1%,u,50*
CCN(CC)S(=O)(=O)c1cc(Br)ccc1OC,-6%,-3,-4%,-5%,-8%,-4
Cn1c(NC(=O)/C=C/c2ccc(Cl)c(Cl)c2)cc(=O)n(C)c1=O,-13%,2,9%[11.6 µM],-2%,-20%,10
CC(C)(C)c1ccc(S(=O)(=O)N2CCC(CO)(CC3CCCCO3)CC2)cc1 (stereo not drawn),2.3µM*,-5,-3%,-1%,u,-1
CCCCn1c(N)c(N(CC(C)C)C(=O)CCCn2c(=O)oc3ccccc32)c(=O)[nH]c1=O,u,x,-4%,-6%,10%,x
COC(=O)c1sccc1NC(=S)N(C)C1CCCCC1,9.3µM*,17,-6%,-8%,u,7
COc1ccc(-c2noc(CCC(=O)Nc3cccnc3)n2)cc1OC,-4%,71,-2%,-5%,u,26
O=C(N/N=C/c1ccc(O)cc1)c1cncc(Br)c1,5%,21,4%,1%,u,11
CN(C)c1cccc(/C=C(\C#N)c2ccccc2)c1,237%,77*,-26%,-6%,193%,42*
Cc1ccc(F)c(C2C3C=CCCC3(C)C(=O)N2Cc2ccccc2)c1 (stereo not drawn),x,6,x,x,x,-6
Cc1ccc(-n2nc(C)c3c(C(=O)OCC(=O)N(C)C4CCS(=O)(=O)C4)cc(-c4ccccc4)nc32)cc1 (stereo not drawn),1%,-24,5%,-2%,35%,7
COc1ccc2c(CC(=O)OCC(=O)N3CCc4ccccc43)coc2c1,11%,33,-13%,-1%,x,8
CCN1CCCC1CN=Cc1c(O)n(-c2ccccc2)c(=O)c2ccccc12 (stereo not drawn),3.7µM*,11,-1%,3%,5%[5.75 µM],-1
Cc1ccc(CNC(=O)c2ccc(N3CCC4(CC3)CC(c3cccc(Br)c3)=NO4)c(NC(=O)c3c(Cl)cccc3Cl)c2)cc1,5.9µM*,x,-1%,2%,9.3µM*,x
Cc1cc(=O)nc2c3ccccc3n(CC(=O)NCCCN3CCCC3=O)n12,18%,-2,2%,1%,u,-2
CC[C@@]1(O)C(=O)OCc2c1cc1n(c2=O)Cc2cc3c(N)cccc3nc2-1,1.9µM*,-7,22%,0%,1.2µM*,-2
NCCS,4%,-14,2%,1%,9%,-2
COC(=O)CCCn1cc(CN2CC(N(C)C)CS2(=O)=O)nn1 (stereo not drawn),x,x,-6%,x,x,x
O=C(O)c1ccccc1-c1ccccc1C(=O)NCc1ccccc1Cl,29%,-6,6%,4%,0%,-1
CCOC(=O)c1cnc(SCC(=O)Nc2ccc(NC(=O)CC)c(OC)c2)nc1N,5%,-4,2%,11%,u,-1
O=C(CSc1nnc(-c2cccnc2)o1)Nc1ccccc1Br,86%,-5,2%,0%,8%,-5
CCC1Sc2ccc(S(=O)(=O)CCC(=O)Nc3ccc(NC(C)=O)cc3)cc2NC1=O (stereo not drawn),29%,-2,2%,-1%,6.6µM*,7
CN(C)c1ccc(/C=C/c2nc3ccccc3c(=O)[nH]2)cc1,-52%,39*,-1%,-2%,32%,34*
O=C(CCSc1ccccc1)N1CCN(c2ccccc2)CC1,75%,90*,23%,0%,u,39*
COc1ccc(S(=O)(=O)N2CCN(C(=O)CCSc3ccccc3)CC2)cc1,u,x,-2%,5%,u,x
CN1C(=O)CC(N2CCN(CCN=CC3=C(O)CC(C)(C)CC3=O)CC2)C1=O (stereo not drawn),-11%,19,48%,1%,12µM*,8
CCOc1ccc(NS(=O)(=O)c2ccc(C(=O)NCC3(N4CCCCC4)CCCCC3)cc2)cc1,u,-3,11%,-8%,u,-2
